High-throughput results as filed in PubChem.
MITF inh – MITF inhibition; 0.28% of 37,000 active; TRPM1 promoter luciferase, luminescence, 24 h; AID 2240; inhibition, % (concentration not given with the values); in the data active means inhibition above about 85%; inconclusive means no clear call, values can overlap the other calls; inactive means below about 68%;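 further: human melanocyte line stably carrying TRPM1 promoter luciferase reporter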
NOMO-1 viab – STK33 inhibitor candidate reducing NOMO-1 cell viability | 7.5% of 37,000 active | inhibition, % (no concentration beside the values) | NOMO-1 AML viability, CellTiter-Glo luminescence, 72 h; in the data active means inhibition above about 80%; inconclusive means no clear call, values can overlap the other calls
Shh pathway inh – Sonic Hedgehog pathway inhibition; Shh-LIGHT2 Gli-luciferase reporter, 30 h; 2.1% of 22,000 active; AID 2313; inhibition, % (test concentration not listed);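 active means mean inhibition across valid replicates above about 65%, limit read from the data; inconclusive means mean under the limit, yet half or more replicates past it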;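 further: pathway switched on by Shh-conditioned medium diluted 1 in 25 in low serum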
Active calls of the source: *; u = inconclusive; x = not tested or not shown; ! = not confirmed by another sample. Hits are enriched below; roughly 8.1% of the tested compounds scored in any of these assays.

SMILES	MITF inh	NOMO-1 viab	Shh pathway inh
CCc1cc(O)c(C)c(O)c1C=O	x	x	3
COc1ccc(CN(C)C[C@@H]2Oc3ccc(NC(=O)Nc4ccc(C(F)(F)F)cc4)cc3C(=O)N([C@@H](C)CO)C[C@@H]2C)cc1	-5	100*	28
O=C(CC(Sc1ccc(Br)cc1)C(=O)O)c1ccc(Cl)cc1 (stereo not given)	6	115*	53
COc1ccc2c(c1)CCC(=O)C2	-19	3	-63
COc1ccc(C)cc1NC(=O)CN(c1cc(Cl)c(Cl)cc1Cl)S(C)(=O)=O	14	9	x
C[C@@H]1CN([C@@H](C)CO)C(=O)c2cccc(NC(=O)c3ccc(-c4nccs4)cc3)c2O[C@@H]1CN(C)Cc1ccc(-c2ccccc2)cc1	-5	57	32
C[C@H]1CN([C@@H](C)CO)C(=O)c2cc(NC(=O)C3CCCCC3)ccc2O[C@H]1CN(C)Cc1ccncc1	-1	97*	x
Cc1ccc(OCC(=O)O)c(C)c1	14	-10	-11
COc1cc2ccc(=O)oc2cc1OCC=C(C)C	x	x	15
COc1cc(C(=O)NCc2ccccc2)cc(OC)c1OC	1	32	37
CC(C)NC(=O)N(C)C[C@H]1Oc2c(NC(=O)Nc3ccc(C(F)(F)F)cc3)cccc2C(=O)N([C@@H](C)CO)C[C@H]1C	24	121*	21
N#C/C(=C\c1ccncc1)c1ccc(NC(N)=O)cc1	-66	20	-12
CC(NS(=O)(=O)c1ccc(F)cc1)C(=O)Nc1ccc(F)c(Cl)c1 (stereo not given)	13	16	x
CCOC(=O)C1=C(S)N(C#N)C(=O)C(C#N)C12CCNCC2 (stereo not given)	0	11	-38
C[C@H]1CN([C@@H](C)CO)C(=O)c2cc(NC(=O)Nc3ccc(F)cc3)ccc2O[C@H]1CN(C)Cc1ccncc1	-9	100*	x
Cc1ccc(C)c(S(=O)(=O)NCC(=O)Nc2ccc(F)c(Cl)c2)c1	3	33	x
Cc1ccc(S(=O)(=O)Nc2ccc3c(c2)C(=O)N([C@@H](C)CO)C[C@H](C)[C@@H](CN(C)Cc2ccc(C(F)(F)F)cc2)O3)cc1	3	u	x
C[C@H](CO)N1C[C@H](C)[C@H](CN(C)CC2CCCCC2)Oc2ccc(NC(=O)Nc3cccc4ccccc34)cc2CC1=O	12	99*	0
CN(CCOC(=O)c1ccc(Cl)cc1)c1ncc(C(F)(F)F)cc1Cl	0	-6	-25
COc1cc(NC(=O)COc2ccc(Br)cc2)ccc1NC(=O)c1cc2ccccc2o1	-42	10	x
Cc1cc(OCC(=O)Nc2ccc(O)c(-c3nc4ccccc4s3)c2)ccc1Cl	25	56	x
COc1ccc(S(=O)(=O)Nc2ccc3c(c2)CC(=O)N([C@@H](C)CO)C[C@H](C)[C@H](CN(C)Cc2ccc(Oc4ccccc4)cc2)O3)cc1	18	28	-15
Cc1ccc(S(=O)(=O)Nc2ccc3c(c2)C(=O)N([C@@H](C)CO)C[C@@H](C)[C@@H](CN(C)Cc2ccc(C(F)(F)F)cc2)O3)cc1	27	98*	x
Cc1ccc(NC(=O)CCN2C(=O)c3ccccc3S2(=O)=O)cc1Cl	-15	-10	x
C[C@@H]1CN([C@H](C)CO)C(=O)c2cccc(NC(=O)Nc3ccc(C(F)(F)F)cc3)c2O[C@@H]1CN(C)Cc1ccccc1	-9	75	35
SMILES	MITF inh	NOMO-1 viab	Shh pathway inh
O=C(CSc1nc2ccccc2[nH]1)Nc1ccccc1-c1ccccc1	29	0	x
COc1ccc(Cl)cc1NC(=O)CC(C(=O)O)N1CCNCC1 (stereo not given)	9	7	x
C=CC(C)(C)c1c2c(c(O)c3c(=O)c4ccc(O)c(O)c4oc13)C=CC(C)(C)O2	u	107*	93*
CCOC(=O)c1cc(NC(=O)CN2C(=O)COc3ccc(Cl)cc32)ccc1Cl	42	20	x
C[C@@H]1CN([C@H](C)CO)C(=O)c2cccc(NC(=O)C3CC3)c2O[C@H]1CN(C)Cc1ccc(C(=O)O)cc1	-3	8	-33
Cn1c(SCC(=O)n2c3c(c4ccccc42)CCCC3)nnc1-c1ccccc1	-19	5	x
CC(C)(C)c1cc(C(=O)CSc2nc3ccccc3[nH]2)cc(C(C)(C)C)c1O	u	102*	x
Cn1c(SCC(=O)Nc2cccc(Br)c2)nnc1-c1ccc(Cl)cc1	3	5	x
COc1cc(CNC23CC4CC(CC(C4)C2)C3)ccc1OCC(N)=O	-6	-22	x
O=c1c(=O)n2c(nn1CN1CCOCC1)sc1ccccc12	-36	-9	3
Nc1ncnc2c1c1nc3ccccc3nc1n2CCc1ccccc1	-44	-8	x
Cc1nc(SC2CCCCN(C(=O)c3ccc(Cl)cc3)C2=O)c2c3c(sc2n1)CCCC3 (stereo not given)	-21	93*	19
C[C@H](CO)N1C[C@H](C)[C@H](CN(C)S(=O)(=O)c2ccc(Cl)cc2)Oc2c(NC(=O)c3nc4ccccc4s3)cccc2C1=O	20	93*	3
CC(=O)c1cn(CC(=O)Nc2ccccc2)c2ccccc12	36	19	x
C[C@H](CO)N1C[C@H](C)[C@H](CN(C)Cc2ccncc2)Oc2ccc(NC(=O)NC3CCCCC3)cc2C1=O	8	105*	-9
CC(=O)O[C@@H]1C[C@@H](C)[C@](O)(CCC2=CC(=O)OC2)[C@@]2(C)CCCC(C)(C)C12 (stereo not given in full)	45	104*	-1
OC(COc1ccccc1Cl)Cn1nnc2ccccc21 (stereo not given)	-33	7	x
COc1ccccc1-n1nnnc1SCC(=O)Nc1ccccc1F	5	14	x
C[C@H]1CN([C@@H](C)CO)C(=O)c2cccc(NC(=O)C3CC3)c2O[C@H]1CN(C)S(=O)(=O)c1ccc(F)cc1	5	16	2
C[C@H]1CN([C@@H](C)CO)C(=O)Cc2cc(NC(=O)c3ccncc3)ccc2O[C@H]1CN(C)Cc1ccc(C(=O)Nc2ccccc2N)cc1	6	126*	x
Cc1ccc(S(=O)(=O)Nc2cccc3c2O[C@H](CN(C)Cc2ccc(Oc4ccccc4)cc2)[C@@H](C)CN([C@H](C)CO)C3=O)cc1	30	99*	3
O=C(CSc1n[nH]c(-c2ccncc2)n1)Nc1ccc(Cl)cc1Cl	-17	-2	x
Cc1cc(C)n(CC(O)Cn2c3ccccc3c3ccccc32)c(=O)n1 (stereo not given)	2	-10	x
OC[C@H]1O[C@@H](Oc2ccc3c(c2)OC[C@H]2c4cc5c(cc4O[C@@H]32)OCO5)[C@H](O)[C@@H](O)[C@@H]1O	-52	13	-24
C[C@@H]1CN([C@@H](C)CO)C(=O)c2cccc(NC(=O)Nc3ccc(C(F)(F)F)cc3)c2O[C@H]1CN(C)Cc1ccc(C(F)(F)F)cc1	48	116*	-32
CC(=O)O[C@H]1[C@H](Oc2ccccc2COC(=O)C2(O)C=CCCC2=O)O[C@H](CO)[C@@H](O)[C@@H]1O (stereo not given in full)	-19	26	-19
O=C1Cc2c([nH]c3ccc(Br)cc23)-c2ccccc2N1	-34	89*	-1
C[C@@H]1CN([C@H](C)CO)C(=O)c2cc(NC(=O)Nc3ccccc3)ccc2O[C@@H]1CN(C)Cc1ccc(C(=O)Nc2ccccc2N)cc1	11	109*	x
C[C@H]1CN([C@@H](C)CO)C(=O)c2cc(NC(=O)Nc3cccc4ccccc34)ccc2O[C@H]1CN(C)CC1CCCCC1	-24	25	x
Cc1ccc(S(=O)(=O)N(C)C[C@H]2Oc3c(NC(=O)c4nc5ccccc5s4)cccc3C(=O)N([C@@H](C)CO)C[C@@H]2C)cc1	5	68	3
